# A number with no mark means an inactive call. Inconclusive results are not listed. Entries that show only a call come without a potency. Active and inactive are the calls of the source. Unless noted, the call rests on the fitted dose curve; in most records, active means well fitted curve in the direction sought with a large enough effect; inconclusive means small, poorly fitted or top-dose-only effect, or another doubt; inactive means no such curve, though single readings can be large; an effect the other way counts as inactive or inconclusive.
# What was measured:
# [1] = Cell Viability - Jurkat (AID 426;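 active means dose-dependent loss of cell ATP signal giving a full or clear fitted curve, ranked by lower potency value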; further: potency means the concentration at half of the fitted maximal effect); conditions: qHTS
# In short: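 Jurkat (clone E6-1, human T-cell leukemia) cells, 5000/well in complete medium, were exposed to compound for 40 hr at 37 °C. Viability was read as intracellular ATP by CellTiter-Glo luminescence; AC50 came from Hill fits of concentration-response data.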
# [2] = Cell Viability - NIH 3T3 (AID 541); conditions: NIH 3T3 cell viability, qHTS; activity change, negative = cytotoxicity: at 92.2 µM (top of the series); further: nearly all actives have a fitted effect of over 25% in size; further: potency means the concentration at half of the fitted maximal effect
# In short: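 NIH 3T3 mouse embryo fibroblasts (1000 cells/well) were plated in complete medium and treated with compound for 40 hr at 37 °C. Viability was read as intracellular ATP by CellTiter-Glo luminescence; AC50 values came from Hill-equation fits of concentration-response data.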
# [3] = Cell Viability - Mesenchymal (AID 546); conditions: mesenchymal cells viability, qHTS; series mostly up to 91.7 µM;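 further: cells exposed to compound for 40 hours before reading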
# In short: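 Normal human renal glomerulus-derived kidney mesenchymal cells, 1000 per well in complete medium, were treated with compounds for 40 hr at 37 °C. Viability was read as intracellular ATP by CellTiter-Glo luminescence; AC50 values came from Hill-equation fits of qHTS concentration-response data.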
# [4] = Cellular Toxicity (caspase-3) MRC-5 (AID 659); conditions: MRC-5 cells, luminescence, normalized: DMSO 0%, 10 µM staurosporine 100%; series mostly up to 91.7 µM
# In short: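 Luminescence from caspase-cleaved aminoluciferin substrate (Caspase-Glo 3/7, 1 hr RT) reports caspase 3/7 activity in MRC-5 lung fibroblasts after 16 hr compound exposure. Normalized to DMSO basal and 10 uM staurosporine as 100%; AC50 from Hill fits.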
# [5] = Cellular Toxicity (caspase-3) NIH 3T3 (AID 666); conditions: NIH 3T3 caspase-3 activation, apoptosis/toxicity; series mostly up to 92.2 µM;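 further: caspase signal read after 16 h compound exposure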
# In short: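 Mouse NIH 3T3 fibroblasts (1000 cells/well) were treated with compound for 16 hr at 37°C in complete medium; caspase-3/7 activity was read by Caspase-Glo luminescence. Normalized to DMSO and 100 uM tamoxifen; AC50 from Hill fits.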
# [6] = MultiTox-Fluor Cytotoxicity Assay - LYMP1-001 - Dead Cells (AID 946); conditions: LYMP1-001 lymphoblastoid cells, dead-cell protease fluorescence; series mostly up to 92.2 µM
# In short: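 AC50 from Hill fit of concentration-response; data normalized to DMSO (basal) and 15 uM tetraoctylammonium bromide (100%). LYMP1-001 lymphoblastoid cells, 2500/well, 16 hr compound at 37 C; dead-cell protease fluorescence, Ex/Em 485/520.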
# [7] = MultiTox-Fluor Cytotoxicity Assay - LYMP1-002 - Live Cells (AID 955); conditions: LYMP1-002 lymphoblastoid live-cell protease fluorescence viability; series mostly up to 46.1 µM
# In short: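 Human lymphoblastoid LYMP1-002 cells, 2500/well in complete medium, rested 5 hr at 37 C, then exposed to compounds for 16 hr at 37 C. Live-cell protease cleavage of GF-AFC read by fluorescence (Ex/Em 405/510) after 60 min at room temperature; AC50 from Hill fits.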
# [8] = Cell Viability - LYMP1-003 - Assay at 24 hr (AID 963); conditions: LYMP1-003 lymphoblastoid cell viability; series mostly up to 92.2 µM
# In short: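 Human lymphoblastoid LYMP1-003 cells (2500/well) were rested 5 hr at 37 C, then exposed to compounds in complete medium for 24 hr at 37 C. Cellular ATP was quantified by CellTiter-Glo luminescence, and AC50 values came from Hill fits of concentration-response data.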
# [9] = Cell Viability - LYMP2-015 (AID 971); conditions: LYMP2-015 lymphoblastoid cell viability; series mostly up to 92.2 µM; further: nearly all actives have a fitted effect of over 55% in size
# In short: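 Human lymphoblastoid cells (2500/well) in complete medium were preincubated 5 hr at 37 C, then compound-treated 24 hr at 37 C. Intracellular ATP was read by CellTiter-Glo luminescence after 30 min at room temperature; AC50 came from Hill-equation concentration-response fits.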
# [10] = Cell Viability - LYMP2-016 (AID 984); conditions: LYMP2-016 lymphoblastoid cell viability, qHTS; series mostly up to 92.2 µM; further: nearly all actives have a fitted effect of over 55% in size
# In short: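 Cells were seeded at 2500 per well and rested 5 hr before a 24 hr compound exposure at 37 C. Viability was then gauged as cellular ATP by luciferase luminescence, with AC50 values fitted to the Hill equation.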
# [11] = Cell Viability - LYMP2-024 (AID 988); conditions: LYMP2-024 lymphoblastoid cell viability; series mostly up to 92.2 µM; further: nearly all actives have a fitted effect of over 60% in size
# In short: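 Human lymphoblastoid cells (2500/well) in complete medium were preincubated 5 hr at 37 C, then exposed to compounds for 24 hr at 37 C. Intracellular ATP was read by CellTiter-Glo luminescence; AC50 from Hill-equation fits of concentration-response data.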
# [12] = Cell Viability - LYMP1-002 - Assay at 24 hr (AID 993); conditions: LYMP1-002 lymphoblastoid cells viability; series mostly up to 92.2 µM
# In short: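 Human lymphoblastoid LYMP1-002 cells, 2500/well in complete medium, were treated with compounds for 24 h at 37 C; intracellular ATP was read by CellTiter-Glo luminescence. AC50 values came from Hill-equation fits of qHTS concentration-response data.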
# [13] = target: Vitamin D3 receptor (Homo sapiens) (UniProt P11473); test: qHTS assay for small molecule agonists of vitamin D receptor signaling (AID 588543; calls by dose curve); conditions: HEK293T VDR-UAS-bla, beta-lactamase ratio, 16 h; series mostly up to 76.8 µM
# Sequence of Vitamin D3 receptor (Homo sapiens) (P11473 whole entry, looked up): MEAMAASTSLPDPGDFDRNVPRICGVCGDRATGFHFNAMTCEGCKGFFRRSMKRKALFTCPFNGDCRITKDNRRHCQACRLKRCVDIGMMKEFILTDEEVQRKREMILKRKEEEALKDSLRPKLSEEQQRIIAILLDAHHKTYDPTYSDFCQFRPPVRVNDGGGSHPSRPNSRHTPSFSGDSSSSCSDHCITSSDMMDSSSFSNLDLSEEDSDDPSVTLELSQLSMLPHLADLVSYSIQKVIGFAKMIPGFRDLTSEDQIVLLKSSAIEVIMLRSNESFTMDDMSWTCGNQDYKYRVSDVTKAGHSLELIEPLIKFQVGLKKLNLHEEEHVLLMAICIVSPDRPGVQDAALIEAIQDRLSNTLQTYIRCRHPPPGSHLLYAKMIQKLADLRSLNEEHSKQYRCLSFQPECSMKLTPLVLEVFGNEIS
# In short: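 Reporter cells (HEK293T, VDR-UAS-bla) were seeded in medium with 2% charcoal-stripped serum and incubated 5 h, then compounds in concentration series were added for 16 h at 37 °C. Stimulation was scaled between DMSO basal and 50 nM 1α,25-dihydroxyvitamin D3.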
# [14] = target: Peroxisome proliferator-activated receptor alpha (Homo sapiens) (UniProt Q07869); test: qHTS assay for small molecule agonists of the peroxisome proliferator-activated receptor alpha (PPARalpha) signaling pathway (AID 651778); conditions: PathHunter PPARalpha complementation, chemiluminescence, 6 h; hits give high values
# Sequence of Peroxisome proliferator-activated receptor alpha (Homo sapiens) (Q07869 whole entry, looked up): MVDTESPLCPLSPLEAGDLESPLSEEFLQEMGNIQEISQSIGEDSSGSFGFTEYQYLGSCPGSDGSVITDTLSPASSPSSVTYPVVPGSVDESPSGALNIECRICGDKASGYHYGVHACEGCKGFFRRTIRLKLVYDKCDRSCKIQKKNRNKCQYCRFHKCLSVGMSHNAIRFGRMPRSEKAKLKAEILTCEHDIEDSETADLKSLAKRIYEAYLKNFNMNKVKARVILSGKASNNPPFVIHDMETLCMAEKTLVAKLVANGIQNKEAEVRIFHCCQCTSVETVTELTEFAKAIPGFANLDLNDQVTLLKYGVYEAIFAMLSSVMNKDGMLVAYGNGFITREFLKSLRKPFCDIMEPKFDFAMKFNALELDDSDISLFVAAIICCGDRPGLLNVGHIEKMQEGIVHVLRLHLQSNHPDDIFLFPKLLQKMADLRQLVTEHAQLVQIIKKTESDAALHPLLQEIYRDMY
# In short: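 Cells plated at 2,000/well and held overnight at 37 C, 5% CO2, then compound added by pin tool for 6 hr; after PathHunter detection reagent and 60 min at room temperature, chemiluminescence from enzyme complementation was read.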
# [15] = target: Nuclear receptor ROR-gamma (Homo sapiens) (UniProt P51449); test: qHTS assay for small molecule antagonists of the retinoid-related orphan receptor gamma (ROR-gamma) signaling pathway (AID 651802); conditions: ROR-gamma antagonist cell reporter assay; series mostly up to 92.2 µM; further: nearly all actives have a fitted effect of over 60% in size
# Sequence of Nuclear receptor ROR-gamma (Homo sapiens) (P51449 whole entry, looked up): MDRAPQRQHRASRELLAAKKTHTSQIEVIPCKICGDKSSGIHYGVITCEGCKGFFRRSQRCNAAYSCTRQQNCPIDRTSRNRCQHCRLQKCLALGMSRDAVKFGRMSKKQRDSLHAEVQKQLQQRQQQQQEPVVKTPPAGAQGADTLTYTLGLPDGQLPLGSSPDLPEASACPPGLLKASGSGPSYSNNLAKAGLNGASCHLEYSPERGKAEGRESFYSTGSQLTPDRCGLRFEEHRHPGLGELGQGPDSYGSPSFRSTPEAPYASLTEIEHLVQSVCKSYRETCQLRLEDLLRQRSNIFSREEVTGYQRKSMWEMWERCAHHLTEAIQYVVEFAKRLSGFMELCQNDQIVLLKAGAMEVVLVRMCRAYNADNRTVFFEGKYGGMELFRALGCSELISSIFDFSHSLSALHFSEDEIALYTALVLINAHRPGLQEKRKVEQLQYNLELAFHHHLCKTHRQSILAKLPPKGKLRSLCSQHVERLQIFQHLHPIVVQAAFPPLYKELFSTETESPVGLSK
# In short: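 CHO cells carrying TET-inducible ROR-gamma and an ROR response element–luciferase reporter were exposed to compound, then induced with doxycycline. After 16hr at 37C, luminescence was read; lower signal indicates antagonism.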
# [16] = qHTS assay for small molecule antagonists of the retinoid-related orphan receptor gamma (ROR-gamma) signaling pathway - cell viability counter screen (AID 720652; active means well fitted curve in the direction sought with a large enough effect in the repeat runs; an effect the other way counts as inactive or inconclusive;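 further: compound exposure lasted 16 hr before ATP read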); conditions: RORgamma reporter cell line viability counter screen; series mostly up to 92.2 µM
# In short: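 Counter screen in CHO cells carrying TET-inducible ROR-gamma and an ROR response element-luciferase reporter; cells plated 5 hr, compound pinned, doxycycline added, then 16 hr at 37 C. Viability read as intracellular ATP by CellTiter-Glo luminescence.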
# [17] = qHTS assay for small molecule agonists of the antioxidant response element (ARE) signaling pathway measured by Nrf2-dependant transcriptional activity - cell viability counter screen (AID 720653; active means well fitted curve in the direction sought with a large enough effect in the repeat runs; an effect the other way counts as inactive or inconclusive); conditions: ARE-bla HepG2 viability, CellTiter-Glo ATP luminescence, 16 h; hits give low values
# In short: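 ARE-bla HepG2 cells (2,000/well) rested 5 hrs at 37C/5% CO2, then exposed to compounds in DMSO for 16 hrs. Viability was read in the same wells as intracellular ATP by luminescence, 30 min at room temperature after reagent addition.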
# [18] = target: Nuclear receptor subfamily 1 group I member 2 (Rattus norvegicus) (UniProt Q9R1A7); test: qHTS assay for small molecule activators of the rat pregnane X receptor (rPXR) signaling pathway (AID 651751; call rule not given here); conditions: rPXR reporter cells, luciferase (One-Glo), 24 h
# Sequence of Nuclear receptor subfamily 1 group I member 2 (Rattus norvegicus) (Q9R1A7 whole entry, looked up): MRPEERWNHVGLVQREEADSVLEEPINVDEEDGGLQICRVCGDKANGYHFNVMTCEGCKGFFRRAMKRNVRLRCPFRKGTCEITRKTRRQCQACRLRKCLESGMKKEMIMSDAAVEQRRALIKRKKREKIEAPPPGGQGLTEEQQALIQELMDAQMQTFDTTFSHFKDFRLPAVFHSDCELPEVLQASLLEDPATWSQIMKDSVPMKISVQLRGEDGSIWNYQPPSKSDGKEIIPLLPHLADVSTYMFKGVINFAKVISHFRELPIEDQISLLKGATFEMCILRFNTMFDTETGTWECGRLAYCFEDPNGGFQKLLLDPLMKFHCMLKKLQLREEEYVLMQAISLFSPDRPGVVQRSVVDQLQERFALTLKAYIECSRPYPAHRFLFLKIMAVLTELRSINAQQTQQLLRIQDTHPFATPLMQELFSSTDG
# [19] = qHTS assay for small molecule disruptors of the mitochondrial membrane potential - 5 hr assay (AID 651755; calls by dose curve; further: nearly all actives have a fitted effect of over 40% in size); conditions: JC-1-type ratio dye; series mostly up to 92.2 µM
# In short: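 HepG2 cells, attached overnight at 37C, were exposed to compound or DMSO for 5 hr at 37C, 5% CO2. Mito-MPS dye was then added for 30 min, and fluorescence read at 490/535 nm (monomers) and 540/590 nm (aggregates).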
# [20] = qHTS assay for cell viability of the p53RE-bla HCT-116 cell line (AID 743292); conditions: p53RE-bla HCT-116 viability, ATP luminescence, 16 h; series mostly up to 95 µM; further: nearly all actives have a fitted effect of over 55% in size
# In short: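 Readout: CellTiter-Glo luminescence after 30 min RT. Treatment: compounds in DMSO, 16 h, 37 C. Cells: CellSensor p53RE-bla HCT-116, 4,000/well, preincubated 5 h.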
structure (smiles),measurement,setting,value
O=[N+]([O-])c1cccc(O)c1,Potency,[1],> 92 µM
same,Potency,[2],inactive
same,Potency,[3],inactive
same,outcome,[4],inactive
same,Potency,[5],inactive
same,outcome,[6],inactive
same,outcome,[7],inactive
same,outcome,[8],inactive
same,Potency,[9],inactive
same,Potency,[10],inactive
same,Potency,[11],inactive
same,Potency,[12],inactive
same,outcome,[13],inactive
same,max response,[14],-4.41%
same,Potency,[15],inactive
same,Potency,[16],inactive
same,max response,[17],-0.267%
same,max response,[18],6%
Clc1cccc2ccccc12,Potency,[1],> 92 µM
same,Potency,[2],inactive
same,Potency,[3],inactive
same,outcome,[4],inactive
same,Potency,[5],inactive
same,outcome,[6],inactive
same,outcome,[7],inactive
same,outcome,[8],inactive
same,Potency,[9],inactive
same,Potency,[10],inactive
same,Potency,[11],inactive
same,Potency,[12],inactive
same,outcome,[13],inactive
same,Potency,[19],inactive
same,max response,[14],-0.995%
same,Potency,[15],inactive
same,Potency,[16],inactive
same,max response,[17],5.5%
same,Potency,[20],inactive
same,max response,[18],3.21%
O=Cc1ccc(Cl)cc1Cl,Potency,[1],> 92 µM
same,Potency,[2],inactive
same,Potency,[3],inactive
same,outcome,[4],inactive
same,Potency,[5],inactive
same,outcome,[6],inactive
same,outcome,[7],inactive
same,Potency,[9],inactive
same,Potency,[12],inactive
same,outcome,[13],inactive
same,Potency,[19],inactive
same,max response,[14],-4.79%
same,Potency,[15],inactive
same,Potency,[16],inactive
same,max response,[17],1.04%
same,Potency,[20],inactive
same,max response,[18],2.77%
C=C(Cl)CSC(=S)N(CC)CC,Potency,[1],> 92 µM
same,"activity change, negative = cytotoxicity",[2],-85.8% (active)
same,Potency,[3],inactive
same,outcome,[4],inactive
same,Potency,[5],inactive
same,outcome,[6],inactive
same,outcome,[8],inactive
same,Potency,[9],inactive
same,Potency,[12],inactive
same,outcome,[13],inactive
same,Potency,[19],inactive
same,max response,[14],11.5%
same,Potency,[15],inactive
same,Potency,[16],inactive
same,max response,[17],-13%
same,Potency,[20],inactive
same,max response,[18],1.65%
C=CC(=O)OCCO,Potency,[2],31.6 µM (active)
same,Potency,[3],inactive
same,Potency,[5],inactive
same,outcome,[6],inactive
same,outcome,[7],inactive
same,outcome,[8],inactive
same,Potency,[10],inactive
same,Potency,[12],inactive
same,outcome,[13],inactive
same,Potency,[19],inactive
same,max response,[14],5.17%
same,Potency,[20],inactive
same,max response,[18],0.767%
O=[N+]([O-])c1cc(Cl)c(Cl)cc1Cl,Potency,[1],> 92 µM
same,outcome,[4],inactive
same,Potency,[5],inactive
same,outcome,[8],inactive
same,Potency,[9],inactive
same,Potency,[10],inactive
same,Potency,[11],inactive
same,Potency,[12],inactive
same,outcome,[13],inactive
same,Potency,[19],inactive
same,Potency,[15],inactive
same,Potency,[16],inactive
same,max response,[17],-7.17%
same,Potency,[20],inactive
same,max response,[18],-0.165%
Cl/C=C/CCl,Potency,[1],> 92 µM
same,Potency,[2],inactive
same,Potency,[3],inactive
same,Potency,[5],inactive
same,outcome,[6],inactive
same,outcome,[7],inactive
same,Potency,[9],inactive
same,Potency,[10],inactive
same,Potency,[12],inactive
same,outcome,[13],inactive
same,Potency,[19],inactive
same,max response,[14],-3.36%
same,Potency,[15],inactive
same,Potency,[16],inactive
same,max response,[17],-1.22%
same,Potency,[20],inactive
same,max response,[18],-4.52%

# Source: PubChem BioAssay (NCATS)
